The source of these data is ChEMBL document CHEMBL4513216, “Probing the Open Global Health Chemical Diversity Library for Multistage-Active Starting Points for Next-Generation Antimalarials” (ACS Infect Dis, 2020).

Molecules are shown by their SMILES. The campaign covered roughly 69,000 compounds. About 8,600 (12%) showed an effect of 50% or more. The entries come from a sample that favours strong results as a whole.

This assay deals with Plasmodium berghei. The assay can be described thus: Screen against P. berghei liver stage (PbLuc), transformed with Luciferase, at 10uM. Type of assay: functional, HepG2. The following applies: tested at 10 uM.
In the case of `CC(=O)N[C@H]1CN(S(=O)(=O)N(C)Cc2ccccc2)C[C@@H]1C1CC1`, the INHIBITION was found to be 64.4%.
For `COc1ccc(CNC(C)Cn2cccn2)cc1F` (configuration not stated) the value was 59.4%; for `Cc1ccc(N2CCCC(N(C)Cc3nc(C)c(C)o3)C2)nn1` (configuration not stated), 40.9%.
For `CC(=O)Nn1c(C)cc(CN2CCCN(Cc3ccncc3)CC2)c1C` the value was 20.4%.
Under `CC(c1nc(-c2cccnc2)no1)N(C)CCCOc1ccccc1` (configuration not stated) stands 18.5%; under `CCOCC(O)CN1CCN(C(=O)C(C)(C)CC)CC1` (configuration not stated), 24%; under `COc1ccc(C(C)N2CCC(C(=O)NC3CC3)CC2)cc1Cl` (configuration not stated), 41.5%.
As to `Cc1cccc(OC2CN(C(=O)C3CC(=O)N(C(C)(C)C)C3)C2)c1` (configuration not stated), the INHIBITION came out at 25.5%.
Under `O=C(CN1CC(n2cccn2)C1)NCCCc1ccccc1` stands 54.4%; under `CCOCCOc1ccccc1C(=O)N1CCCC(c2ncc[nH]2)C1` (configuration not stated), -7.35%.
For `c1cnc(N2C[C@H](OCC3CCOCC3)[C@H]3COC[C@H]32)nc1` the value was 68.9%; for `Cc1csc([C@@H]2C[C@@H]3CCN(Cc4cnn(C)c4)C[C@H]3O2)n1`, -3.19%.
Turning to `Cc1cccc(-n2cnc(Cl)c2C(=O)O)c1`, the INHIBITION is 8.08%.
Under `CCCc1nc(C(=O)N2CCn3nc(C(=O)OC)cc3C2)cs1` stands 9.16%.
Under `CCc1nnc(CNc2ccc(CC(=O)N3CCSCC3)cc2)o1` stands 84.2%.
For `COc1ccc(NC(=O)N2CCN(c3ncccn3)CC2)cn1` the value was -7.11%.
Consider `CC(C)C1CN(S(=O)(=O)N(C)C)CCCN1Cc1ccc(F)cc1` (configuration not stated), for which the INHIBITION came out at 12.8%.
For `CCc1nnc2n1CCN(C(=O)c1cn(-c3ccccc3)nn1)C2` the value was -1.15%.
Under `O=C(c1ccoc1)N1C[C@@H]2[C@@H](C1)OCC(=O)N2Cc1cccnc1` stands 16.8%; under `COc1ccc(C(C)N2CCC(C(=O)N(C)C)CC2)cc1Cl` (configuration not stated), 24.8%.
Under `CC(C)(C)c1cc(=O)n2c(n1)SCC(C(=O)NCc1cccs1)C2` (configuration not stated) stands 28%; under `O=C(c1ccn(COc2ccc(F)cc2)n1)N1CCCC1`, -28%; under `CC(C)c1ccc(N2CCc3onc(-c4ccc(F)c(F)c4)c3C2)nn1`, 40.3%.
As to `Cc1nc(CN2CCO[C@@H]3CN(Cc4cccs4)C[C@@H]3C2)cs1`, the INHIBITION is 37.3%.
For `Cc1ccc(N2C[C@@H]3OCCN(CC4CC4)[C@@H]3C2)nn1` the value was 35.5%.
Under `O=C(CCN1C(=O)CCC1=O)Nc1ccc(Oc2ccc(Cl)cc2)nc1` stands 51.1%.
For `Cc1nnc2n1CCN(C(=O)c1cn(-c3ccc(F)cc3)nn1)C2` the value was -6.39%; for `COc1nc2c(cc1C(=O)N1CCCC1c1ccccn1)CCC2` (configuration not stated), 1.74%; for `Cc1nn(C)c(C)c1-c1ccnc(N(C)Cc2nc(C(C)C)no2)n1`, 68.2%.
For the molecule `CCN1CCCc2cc(CN3CCc4nc(C)[nH]c(=O)c4C3)ccc21`, the INHIBITION is listed as 15.1%.
For `Cc1nn(C)c(C)c1CN1CCN(CC2(O)CCCN(C)C2)CC1` (configuration not stated) the value was 20.9%.
For `O=C(C1CCCN(CCc2ccc3c(c2)CCO3)C1)N1CCCC1` (configuration not stated) the value was 6.11%; for `O=C(NCC1(Sc2ccccc2)CC1)c1cc[nH]n1`, 5.15%.
Under `CC(C)N(CC1CCCN(Cc2ccon2)C1)C(=O)OC(C)(C)C` (configuration not stated) stands 39.9%.
`CC(c1nc(C2CC2)no1)N1CCN(c2ccc(C#N)cn2)CC1` (configuration not stated): the INHIBITION was determined as 55.3%.
`CCS(=O)(=O)N1CCCC2(CCCN2Cc2cccc(F)c2)C1` (configuration not stated): the INHIBITION worked out at -22.1%.
Under `CC(=O)Nc1ccc(SCC(=O)NCC2CCCO2)nn1` (configuration not stated) stands -4.83%; under `Cc1cccc(N2CCN(C(=O)CCc3ccsc3)C(C)C2)n1` (configuration not stated), -16.8%; under `Cn1cc(C2CCCN2C(=O)CCCOc2ccccc2F)cn1` (configuration not stated), 0.914%.
Under `Cc1ccc(NCc2cncc3c2CCN(C(=O)C2CC=CC2)C3)nn1` stands -25%; under `COCCN1CCC2(CC1)CN(C(=O)Cc1cccnc1)CCO2`, 14.9%; under `Cc1ccc(-c2ncc(CNc3cnccc3CO)s2)cc1`, 80%.
For `NC(=O)CN1CCCC(c2nccnc2Oc2cccc(F)c2)C1` (configuration not stated) the value was -39.4%; for `CCN(C)C[C@@H]1CN(Cc2cccc(Cl)c2)C[C@@H]1CO`, 43.3%.
Turning to `c1cnc(-c2nc(CN3CCn4c(nnc4C4CC4)C3)cs2)nc1`, the INHIBITION was -0.219%.
On to `CC(C#N)CSc1ccccc1NCC(=O)Nc1ccccc1` (configuration not stated), for which the INHIBITION is reported as 26.5%.
Under `CCCc1n[nH]c(C2CN(C(=O)CCn3nc(C)cc3C)CCO2)n1` (configuration not stated) stands 34.6%; under `Cc1ccc2cc(C(=O)N3CCC(Nc4cccnn4)CC3)[nH]c2c1`, 21.6%; under `Cc1ccc(CN2CCOC3(CCN(C(=O)C4CC=CC4)CC3)C2)cc1`, 55.6%.
For `O=C(CC1CC1)N[C@@H]1CN(c2ncccn2)C[C@@H]2CCCO[C@@H]21` the value was -29.3%; for `Cc1nc(C)c(C)c(NCCSc2ccccn2)n1`, 60.2%.
Consider `O=C(NCC1CCOCC1)[C@@H]1C[C@@H]2[C@@H](CCN2Cc2ccoc2)O1`, for which the INHIBITION is reported as 12.5%.
Under `COc1cccc(Cc2nc3c([nH]2)CC(C)(C)CNC3=O)c1OC` stands 55.5%; under `CC(Cn1ccnc1)NC(=O)Cc1ccc2c(c1)OCCO2` (configuration not stated), -21.8%.
For `N#Cc1ccc(CN2CCCN(CCCn3cncn3)CC2)cc1` the value was 56.5%; for `CC(C)Oc1ncnc2c1CCN(C(=O)c1cccn1C)CC2`, 7.39%; for `CCc1nn(C)c2[nH]nc(NC(=O)c3cccnc3NC(C)C)c12`, 36.3%.
